# Screening data from PubChem BioAssay.
# HCMV antiviral – blocks human cytomegalovirus replication. 4.5% of 410,000 active. activity change, negative = inhibition, % at 57.5 µM. HFF cells, HCMV-luciferase reporter, 72 h; stronger effect = lower value; in the data active = activity change below about -60%; inconclusive = no clear call, values can overlap the other calls; inactive = above about -39%
#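 Luciferase read-out from HCMV-luciferase-infected HFFs (MOI 1 PFU/cell) 72 h post infection at 37C; compounds added after 16 h cell attachment; activity normalized between buffer-only basal and Salinomycin (10uM) inhibitor controls.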
# Vaccinia Venus – inhibitors of vaccinia virus (Venus reporter); Potency, µM (top dose mostly 36.5 µM), most hits filed as inhibitors; 0.46% of 330,000 active; Vaccinia virus Venus reporter expression, fluorescence; calls by dose curve; tested in A549 cells; note: nearly all actives have a fitted effect of over 30% in size
# FMDV antiviral – blocks foot and mouth disease virus. FMDV antiviral cell-based qHTS. Potency, µM (series often up to 57.9 µM), usual class: inhibitors. 1.2% of 410,000 active. AID 1159524; calls by dose curve; tested in HEK293T cells; note: read-out not given here; nearly all actives have a fitted effect of over 45% in size
# VACV mCherry inh – inhibitors of vaccinia virus infection (mCherry reporter signal); 0.63% of 310,000 active; Potency, µM (top dose mostly 36.5 µM), actives largely listed as inhibitors; Vaccinia virus mCherry reporter infection, fluorescence; AID 720579; calls by dose curve; tested in A549 cells; note: nearly all actives have a fitted effect of over 35% in size
# HCV inhibitor – inhibitors of hepatitis C virus infection | Huh7.5.1 HCVcc-Cre infection, luciferase reporter, 44 h | Potency, µM (titrated, usually from 41.8 µM), actives largely listed as inhibitors | 3.4% of 340,000 active; active = well fitted inhibition curve with a large enough effect; inconclusive = small, poorly fitted or top-dose-only effect, or another doubt; inactive = no such curve, though single readings can be large or run the other way
#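 After 44 h co-culture of compound, cells and HCVcc-Cre (~0.5 moi), substrate is added for 15 min at room temperature and luciferase measured over 15 sec. Cells were seeded at 1,000/well and pre-cultured 4 h.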
# Numbers stand for hits; . = inactive; ? = inconclusive; / = no result shown; ! = not active in a repeat; [ ] = remark or other dose. Rows were chosen to be rich in hits. Some 7.3% of all compounds tested hit in one or more screens of this group.
SMILES,HCMV antiviral,Vaccinia Venus,FMDV antiviral,VACV mCherry inh,HCV inhibitor
Cc1cccc(-n2ncc3c2CCCC3NC(=O)CCN2CCCCO2)c1C (stereo unspecified),.,.,.,.,?
COC(=O)c1[nH]c2cc(OC)ccc2c1NC(=O)CN1CCN(c2cccc(C)c2)C(C)C1 (stereo unspecified),.,?,?,?,10µM
COc1ccc(NC(=O)c2sc3nc(C)nc(N4CCN(c5ccccn5)CC4)c3c2C)cc1Cl,.,.,.,.,?
CC(C)(C)OC(=O)N(CCc1ccccc1)Cc1cccc(OCc2cccc(NC(=O)C3CCC3)c2)c1,.,.,.,.,.[8.37 µM]
Cc1cnc(-n2ncc(C(=O)N[C@H]3CCCCNC3=O)c2C2CC2)nc1-c1cccs1,/,.,.,.,/
CC1(C(=O)Nc2ccc3[nH]ncc3c2)CCN1C(=O)CCc1ccccc1 (stereo unspecified),.,.,.,.,/
COc1ccc(N(C)C(=O)CCn2cnc3onc(-c4ccc(F)cc4)c3c2=O)c(OC)c1,.,.,?,.,/
CSCCC(NS(=O)(=O)c1ccc2c(c1)oc(=O)n2C)C(=O)NCc1ccc(Cl)cc1 (stereo unspecified),.,.,.,.,/
CC[C@H](C)[C@@H](CN[C@H](C)CNC)NCCC(c1ccccc1)c1ccccc1,-97.0,?,.,?,?
OCCCCNCc1ccc(OCc2ccc(Cl)cc2Cl)cc1,.,?,/,28µM,6.3µM
O=C(Nc1ccc(S(=O)(=O)N2CCOCC2)cc1)c1ccc(F)cc1,.,.,.,.,.
Cc1cc(=O)oc2cc(OCC(=O)N3CCN(C(=O)C4COc5ccccc5O4)CC3)ccc12 (stereo unspecified),?,/,?,/,18µM
Cc1ccc(CNc2nc(N)c([N+](=O)[O-])c(NCc3ccccc3)n2)cc1,-61,.,.,.,.
COc1ccc2c(c1)c1c(c(=O)n(Cc3ccccc3)c(=O)n1CC(=O)Nc1ccc(C)cc1C)n2C,.,.,.,.,/
CC1CCC(C(C)C)C(OC(=O)Cn2c(COc3ccccc3)[n+](C)c3ccccc32)C1 (stereo unspecified),-100,?,28µM,?,13µM
O=C(/C=C/c1ccco1)Nc1cccc(S(=O)(=O)N2CCOCC2)c1,?,.,.,.,.
O=C(O)CC/C=C\CC[C@H]1[C@@H](N2CCCCC2)[C@@H](O)C[C@@H]1OCc1ccc(-c2ccccc2)cc1,/,/,.,/,/
O=C(NCC1COc2ccccc2O1)C1CCN(S(=O)(=O)c2ccc(Cl)cc2)CC1 (stereo unspecified),.,/,.,/,11µM
O=C(NCCCN1CCCC1)c1ccc(CSCc2cccc(Cl)c2)o1,.,/,.,/,10µM
Cc1ccn2c(Nc3ccccc3)c(-c3ccccn3)nc2c1,.,.,.,2.2µM,8.9µM
CC1=C(C#N)C(/C=N/OCc2ccc(F)cc2Cl)CC(=O)N1 (stereo unspecified),-80.0,.,.,.,.
c1ccc(Oc2nc(-c3ccccn3)nc3ccccc23)cc1,?,?,.,?,7.94µM
Cc1ccc(NC(=O)Cn2nc(C)c3nn(-c4ccc(Cl)cc4)c(C)c3c2=O)cc1F,.,.,.,.,/
Cc1ccccc1NC(=O)/C=C/c1ccc([N+](=O)[O-])s1,/,.,10µM,.,10µM
CCCCCNC(=O)Cn1c(=O)c2c(ncn2CC(C)C)n(Cc2ccccc2)c1=O,.,.,.,?,.
SMILES,HCMV antiviral,Vaccinia Venus,FMDV antiviral,VACV mCherry inh,HCV inhibitor
CC(C)c1ccc(NC(=O)Nc2nc(C(N)C3CCCCC3)cs2)cc1 (stereo unspecified),-101,?,?,.,/
O=C(c1ccc(-c2nc3ccccc3s2)o1)N1CCN(c2ccccc2O)CC1,.,.,?,.,?
Cc1ccc(/C=N/NC(=O)c2cc(-c3ccncc3)nc3ccccc23)o1,-64,.,.,?,.
O=C(CCCN1C(=O)c2cccnc2Oc2ccc(Cl)cc21)NCc1ccccc1F,.,.,.,.,/
CCOC(=O)/C(C#N)=C\c1c(OCC)n(CC)c2ccccc12,-68.9,.,?,.,?
COc1ccc(CCNC(=O)C(=O)NCC(c2cccs2)S(=O)(=O)c2ccccc2)cc1 (stereo unspecified),.,?,28µM,?,/
CSCCC(NS(=O)(=O)c1ccc(C)c(C(=O)O)c1)C(=O)O (stereo unspecified),-64,.,.,.,.
COc1ccc(OC)c(NC(=O)c2cc(-c3cc(C)ccc3O)n[nH]2)c1,.,11µM,.,10µM,.
CC(C)CCNC(=O)CN1C(=O)c2cccnc2Oc2ccccc21,.,.,.,.,/
CCOc1cc(C(N)=O)cc(Cl)c1OCc1ccccc1,.,.,.,.,13µM
CCOc1ccc(C(C)=O)cc1CN1C(=O)C(=O)N(CC)C1=O,?,.,14.1µM,.,.
CCOc1ccc(NC(=O)Cn2c(=O)n(Cc3ccccc3)c(=O)c3sc4ccccc4c32)cc1,.,.[7.34 µM],.,.[7.34 µM],/
CCOc1cc(/C=C2\COc3ccccc3C2=O)ccc1OCC(=O)N(C)C,.,.,28µM,.,?
CC(C)OC(=O)c1cc(NC(=S)Nc2ccc([N+](=O)[O-])cc2)cc(C(=O)OC(C)C)c1,-86,.,?,.,?
Cc1ccc2c(C)ccnc2c1,/,.,/,.,/
Brc1cccc(-c2nc3cccnc3nc2-c2cccc(Br)c2)c1,.,/,.,/,.
CCc1nnc(N2CCN(c3ncnc4c3oc3ccccc34)CC2)s1,?,.,22.4µM,.,.
Cc1c(Cl)cccc1N=Cc1ccc([N+](=O)[O-])s1,-108,/,.,/,.
Cc1ccc(NC(=S)NC(C)CCc2ccccc2)cc1C (stereo unspecified),-71,.,.,?,?
CCOc1ccc(-c2nc(CSCC(=O)N3CCN(c4ccc(F)cc4)CC3)c(C)o2)cc1,.,.,?,?,/
Cc1ccc(C(=O)Sc2cccccc2=O)cc1,-99,1.8µM,.,1µM,.
COC(=O)Cc1nnn2c1[C@H](C)[C@H](c1ccccc1Br)OC[C@H](C)C2,.,/,/,/,/
C#CCOCCOCCOCCNc1nc(N2CCN(C(=O)CCCCCCCCCCNC(=O)Cn3cc(CCCCCN)nn3)CC2)nc(N2CCN(C(=O)CCCCCCCCCCNC(=O)[C@H](CO)n3cc(CCCCCN)nn3)CC2)n1,/,?,.,.,31.6µM
CCN(Cc1cccc(OC)c1)CC1CCCN(CCc2cccc(OC)c2)C1 (stereo unspecified),.,/,?,/,?
COc1cccc(N2CCN(Cc3nc4scc(-c5ccccc5)c4c(=O)[nH]3)CC2)c1,-61,?,?,?,13µM
COC(=O)[C@@]12OC[C@]34[C@H]([C@@H](O)[C@@H]1O)[C@@]1(C)C(=O)C(O[C@@H]5OC(CO)[C@@H](O)[C@@H](O)[C@@H]5O)=C[C@@H](C)[C@@H]1C[C@H]3OC(=O)[C@H](OC(=O)/C=C(\C)C(C)(C)OC(C)=O)[C@@H]24 (stereo partly specified),/,8.91µM,.,8.91µM,11.2µM
O=C(NC(NNc1ccc([N+](=O)[O-])cc1)(C(F)(F)F)C(F)(F)F)c1ccccc1Cl,.,/,?,/,?
Cc1cc(Cl)ccc1NC(=O)C1CCN(c2nnc(-n3c(C)ccc3C)s2)CC1,.,.,.,.,/
Oc1cc(O)cc(-c2cc3ccc(O)cc3o2)c1,.,.,.,.,.
